{"source": "PubChem BioAssay (NCATS)", "note": "Records with an inconclusive call do not appear. Calls of active or inactive are those of the source. Calls come from the whole dose curve; as a rule, active = well fitted inhibition curve with a large enough effect; inconclusive = small, poorly fitted or top-dose-only effect; inactive = no such curve, though single readings can be large or run the other way. Potency is the fitted concentration of half-maximal effect."}
{"assay": "NS1 protein of Zika virus - qHTS assay to identify small molecule inhibitors in human HEK 293 cells (AID 1347053); note: nearly all actives have a fitted effect of over 55% in size;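 for activity change, negative = inhibition: plate controls were infected untreated cells for no effect and uninfected cells for full effect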", "details": "HEK293 ZIKV MR766 infection, NS1 TR-FRET, 24 h; series mostly up to 46.1 µM; activity change, negative = inhibition: at the top concentration", "description": "National Center for Advancing Translational Sciences [NCATS]\nJohns Hopkins University School of Medicine\nThe non-structural 1 (NS1) protein of zika virus is known to associate with the viral replication complex. This cell-based TR-FRET ZIKV NS-1 assay measures the increased NS-1 protein in human HEK 293 cells after a 24-hour Zika virus infection by a TR-FRET assay readout. A decrease in the Time-resolved fluorescence energy transfer (TR-FRET) signal in this assay by small molecule treatment indicates an inhibitory effect of the small molecule on the expression of Zika virus NS1 correlating with Zika virus replication.\nHEK 293 cells were cultured in EMEM (ATCC, Cat. # 30-2003) medium with 10% fetal bovine serum (GE healthcare Life Sciences, Cat. # SH30071.03), and 1% Pen/Strep (Gibco, Cat. # 15140-122). Cells were seeded in the assay plate and incubated at 37 C with 5% CO2 for 20 hours. Compounds were added to cells and incubated for one hour before addition of ZIKV MR766 strain solution to cells (MOI = 0.5). After an incubation at 37 C for 24 hours, the reagent mixture of TR-FRET ZIKV NS1 assay using two anti-ZIKV NS1 antibodies was added to assay plates. The TR-FRET signals in assay plates were measured using an Envision plate reader (PerkinElmer). Data were normalized by using the cell-containing wells without ZIKV as a negative control (0% NS-1) and wells containing ZIKV infected cells as a positive control (100% NS-1 level)."}
{"compound": "O=C1NC(=O)C(c2ccccc2)(c2ccccc2)N1", "Potency": "inactive"}
{"compound": "Clc1cc(Cl)cc(CNc2ncncc2-c2ccc3c(c2)OCO3)c1", "Potency": "18.7 µM (active)"}
{"compound": "O=C(O)C(O)Cc1ccc(O)c(O)c1", "note": "(stereo not given)", "activity change, negative = inhibition": "0.286% (inactive)"}
{"compound": "O=C1C(Cl)=C(NCCN2CCOCC2)C(=O)c2ncccc21", "Potency": "9.35 µM (active)"}
{"compound": "N#Cc1ccc(NC(=O)Nc2ccccc2Br)c2n[nH]nc12", "activity change, negative = inhibition": "2.14% (inactive)"}
{"compound": "CCOC(=O)C1=C(N)Oc2ccc(Br)cc2C1C(C#N)C(=O)OCC", "note": "(stereo not given)", "activity change, negative = inhibition": "3.18% (inactive)"}
{"compound": "NC(=O)c1ccc2nc(-c3ccc(Oc4ccc(Cl)cc4)cc3)[nH]c2c1", "activity change, negative = inhibition": "2.68% (inactive)"}
{"compound": "CC/C(=C(\\c1ccccc1)c1ccc(OCCN(C)C)cc1)c1ccccc1", "activity change, negative = inhibition": "34.4% (inactive)"}
{"compound": "COc1ccccc1N1CCN(CCCNc2cc(=O)n(C)c(=O)n2C)CC1", "Potency": "inactive"}
{"compound": "Clc1ccc(Cn2c(CN3CCCC3)nc3ccccc32)cc1", "Potency": "inactive"}
{"compound": "CCCCCCCCCCCC1=C(O)C(=O)C=C(O)C1=O", "activity change, negative = inhibition": "0.581% (inactive)"}
{"compound": "CC(C)C[C@H](CC(=O)O)C(=O)N[C@@H](Cc1c[nH]c2ccccc12)C(=O)N[C@@H](C)c1ccccc1", "activity change, negative = inhibition": "-1.96% (inactive)"}
{"compound": "Cn1c(N2CCCCS2(=O)=O)nc(C(=O)NCc2ccc(F)cc2)c(O)c1=O", "activity change, negative = inhibition": "23.5% (inactive)"}
{"compound": "O=C1c2ccccc2-[n+]2ccc3c([nH]c4ccccc43)c21", "Potency": "1.05 µM (active)"}
{"compound": "COC[C@@H](c1ccc(C(F)(F)F)cc1)N1CCN(C2(C)CCN(C(=O)c3c(C)ncnc3C)CC2)C[C@H]1C", "activity change, negative = inhibition": "7.15% (inactive)"}
{"compound": "CCCNC(=O)NS(=O)(=O)c1ccc(Cl)cc1", "Potency": "inactive"}
{"compound": "CCOC1OC(=O)C[C@H]1NC(=O)[C@@H]1CCCN1C(=O)[C@@H](NC(=O)c1ccc(N)c(Cl)c1)C(C)(C)C", "note": "(stereo not given in full)", "activity change, negative = inhibition": "-0.845% (inactive)"}
{"compound": "CC[C@H]1OC(=O)[C@H](C)[C@@H](O[C@H]2C[C@@](C)(OC)[C@@H](O)[C@H](C)O2)[C@H](C)[C@@H](O[C@@H]2O[C@H](C)C[C@H](N(C)C)[C@@H]2O)[C@](C)(O)C[C@@H](C)CN(C)[C@H](C)[C@@H](O)[C@]1(C)O", "activity change, negative = inhibition": "-4.88% (inactive)"}
{"compound": "C=C1C(=O)OC(CCCCCCCC)C1C(=O)O", "note": "(stereo not given)", "activity change, negative = inhibition": "1.08% (inactive)"}
{"compound": "COc1ccc(-c2oc3c(CC=C(C)C)c(OC4O[C@H](CO)[C@@H](O)[C@H](O)[C@@H]4O)cc(O)c3c(=O)c2OC2O[C@@H](C)[C@H](O)[C@@H](O)[C@@H]2O)cc1", "note": "(stereo not given in full)", "Potency": "18.7 µM (active)"}
{"compound": "c1ccc2c(-c3cnn4cc(-c5ccc(N6CCNCC6)cc5)cnc34)ccnc2c1", "Potency": "4.18 µM (active)"}
{"compound": "Cc1nnc(C(C)C)n1C1C[C@H]2CC[C@@H](C1)N2CC[C@H](NC(=O)C1CCC(F)(F)CC1)c1ccccc1", "note": "(stereo not given in full)", "activity change, negative = inhibition": "-0.799% (inactive)"}
{"compound": "NC(N)=Nc1nc(CSCC/C(N)=N/S(N)(=O)=O)cs1", "Potency": "inactive"}
{"compound": "N#CC(=C(N)Sc1ccccc1N)C(C#N)=C(N)Sc1ccccc1N", "activity change, negative = inhibition": "4.36% (inactive)"}
{"compound": "O=C(NCCN1CCOCC1)c1ccc(Cl)cc1", "Potency": "inactive"}
{"compound": "C[C@]12CC[C@@H]3c4ccc(O)cc4C[C@@H](CCCCCCCCCS(=O)CCCC(F)(F)C(F)(F)F)[C@H]3[C@H]1CC[C@H]2O", "note": "(stereo not given in full)", "activity change, negative = inhibition": "4.26% (inactive)"}
{"compound": "CC(C)(C)OC(=O)N[C@H]1CCCCCC=C[C@@H]2C[C@@]2(C(=O)NS(=O)(=O)C2CC2)NC(=O)[C@@H]2C[C@@H](OC(=O)N3Cc4cccc(F)c4C3)CN2C1=O", "activity change, negative = inhibition": "-9.54% (inactive)"}
{"compound": "O=C(O)CCc1nc(-c2ccccc2)c(-c2ccccc2)o1", "Potency": "inactive"}
{"compound": "O=C1c2c(O)cc(O)cc2O[C@H](c2cc(O)c(O)c(O)c2)[C@H]1O", "activity change, negative = inhibition": "8.61% (inactive)"}
{"compound": "CC(C)(C)C(=O)Oc1ccc2c(c1)nc(NC(=O)c1cccc([N+](=O)[O-])c1)n2CCCO", "activity change, negative = inhibition": "7.28% (inactive)"}
{"compound": "CCC(=O)O[C@]1(C(=O)CO)CC[C@H]2[C@@H]3CCC4=CC(=O)CC[C@]4(C)[C@@H]3CC[C@@]21C", "activity change, negative = inhibition": "2.43% (inactive)"}
{"compound": "Oc1ccc(C2CCN(c3ccnc4ccccc34)CC2)cc1O", "activity change, negative = inhibition": "-0.65% (inactive)"}
{"compound": "CC[C@@]1(O)C[C@H](O[C@H]2C[C@H](N(C)C)[C@H](O[C@H]3C[C@H](O)[C@H](O[C@H]4CCC(=O)[C@H](C)O4)[C@H](C)O3)[C@H](C)O2)c2c(cc3c(c2O)C(=O)c2c(O)cccc2C3=O)[C@@H]1C(=O)OC", "activity change, negative = inhibition": "0.305% (inactive)"}
{"compound": "O=C(O)c1cc(O)c2c(c1)C(=O)c1cccc(O)c1C2=O", "activity change, negative = inhibition": "7.21% [at 92.8 µM] (inactive)"}
{"compound": "COc1ccc2c3c1OC1C[C@@H](O)C=C[C@@]31CCN(C)C2", "note": "(stereo not given in full)", "activity change, negative = inhibition": "16.3% (inactive)"}
{"compound": "NC[C@@H]1O[C@@H](O[C@H]2[C@@H](O)[C@H](O[C@@H]3[C@@H](O)[C@@H](N)C[C@H](N)[C@H]3O[C@H]3O[C@H](CN)[C@@H](O)[C@@H](O)[C@H]3N)O[C@H]2CO)[C@H](N)[C@@H](O)[C@@H]1O", "activity change, negative = inhibition": "2.03% (inactive)"}
{"compound": "CC(=O)Nc1ccc([C@H](C)C(=O)Nc2ncc(C(C)C)s2)cc1", "Potency": "3.72 µM (active)"}
{"compound": "COc1ccc(-c2coc3cc(O)ccc3c2=O)cc1", "activity change, negative = inhibition": "3.27% (inactive)"}
{"compound": "O=c1c(-c2ccc(O)cc2)coc2cc(OC3O[C@H](CO)[C@H](O)[C@H](O)[C@H]3O)cc(O)c12", "note": "(stereo not given in full)", "activity change, negative = inhibition": "2.36% (inactive)"}
{"compound": "CC(C)C(C)C=CC(C)C1CCC2C3=CC=C4CC(O)CCC4(C)C3CCC21C", "note": "(stereo not given)", "activity change, negative = inhibition": "6.58% (inactive)"}
